{"source": "PubChem BioAssay AID651812", "about": "(National Center for Advancing Translational Sciences (NCATS), 2012)", "note": "Hit rate of the full screen: of about 2,100 compounds, about 650 (31%) were called active. Not shown: some 16% with an inconclusive outcome. Calls come from the whole dose curve; as a rule, active = well fitted inhibition curve with a large enough effect; inconclusive = small, poorly fitted or top-dose-only effect; inactive = flat fitted curve, though single readings scatter. This is one part of the list. Entries that show only a call come without a potency. Potency is the fitted concentration of half-maximal effect.", "data": [{"assay": "qHTS for inhibitors of Vif-A3G interactions: Cherry picks; note: nearly all actives have a fitted effect of over 80% in size", "conditions": "HeLa A3G-eYFP + Vif (tagged APOBEC3G with the HIV-1 protein that degrades it), 24 h; Potency: eYFP fluorescence increase; series mostly up to 36.9 µM", "how_it_was_run": "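Cherry-picked compounds tested at several concentrations on A3G-eYFP/Vif HeLa cells for 24 hours; loss of Vif-driven degradation read as eYFP fluorescence by cytometric plate imaging, 488 nm excitation, 500-530 nm emission.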", "values": [{"compound": "CCN(CC)c1ccc2cc(-c3nc(-c4cc(OC)c(OC)c(OC)c4)no3)c(=O)oc2c1", "Potency": "0.58 µM (active)"}, {"compound": "COc1cccc(Cn2c3ccc(NC(=O)CCc4ccc(F)cc4)cc3c(=O)n2C)c1", "Potency": "inactive"}, {"compound": "CCOc1ccc2nc(N3C(=O)/C(=C/c4ccc(Cl)cc4)NC3=S)sc2c1", "Potency": "11.6 µM (active)"}, {"compound": "CN1CCc2c(sc(NC(=O)CSc3ccc(F)cc3)c2-c2nc3ccccc3s2)C1", "Potency": "1.64 µM (active)"}, {"compound": "COc1ccccc1N1N=C(c2ccc([N+](=O)[O-])cc2)CC1c1ccccc1", "note": "(stereo not drawn)", "Potency": "1.4 µM (active)"}, {"compound": "COc1cc(N2CCCC2)c(OC)cc1/C=C(/C#N)c1ccc(Br)cc1", "Potency": "8.2 µM (active)"}, {"compound": "CCn1c(CNC(=O)C23CC4CC(CC(C4)C2)C3)nnc1SCC(=O)Nc1ccc(OC)cc1", "Potency": "inactive"}, {"compound": "O=CNc1ccc2c3c(cccc13)-c1ccccc1-2", "Potency": "15.8 µM (active)"}, {"compound": "CCC(=O)NC(c1ccc(OC)cc1)c1c(O)ccc2ccccc12", "note": "(stereo not drawn)", "Potency": "inactive"}, {"compound": "CNC(=S)N/N=C(\\C)c1ccc(Cl)s1", "Potency": "inactive"}, {"compound": "COc1cc(C2C3=C(COC3=O)Oc3cc4c(cc32)OCO4)ccc1OC(C)=O", "note": "(stereo not drawn)", "Potency": "inactive"}, {"compound": "COc1ccc(OC)c(C2C=C(c3ccc(C)c(C)c3)Nc3nnnn32)c1", "note": "(stereo not drawn)", "Potency": "inactive"}, {"compound": "N#C/C(=C/c1ccc(N2CCCCC2)o1)c1cccc(F)c1", "Potency": "8.2 µM (active)"}, {"compound": "COCCCNC(=S)N/N=C/c1ccc(OC)cc1", "Potency": "inactive"}, {"compound": "Brc1ccc2c(c1)[C@H]1OCC[C@H]1[C@@H](c1cccs1)N2", "Potency": "inactive"}, {"compound": "Cc1cc(N2CCCC2)ccc1/C=C1/C(=O)N(C)C(=S)N1C", "Potency": "18.4 µM (active)"}, {"compound": "Cc1cc(C)cc(NC(=O)/C=C/c2ccc([N+](=O)[O-])s2)c1", "Potency": "23.1 µM (active)"}, {"compound": "O=C(N/N=C/c1ccc2c(c1)OCO2)c1ccc2c(c1)OCCO2", "Potency": "inactive"}, {"compound": "COc1cc(C2C(C#N)=C(N)Oc3cc(O)ccc32)cc(OC)c1OC", "note": "(stereo not drawn)", "Potency": "inactive"}, {"compound": "CN(C)c1ccc(/C=C(\\C#N)c2nc3ccccc3c(=O)[nH]2)cc1", "Potency": "0.58 µM (active)"}, {"compound": "O=C(NCc1cccc(C(F)(F)F)c1)c1cccc2c1C(=O)c1ccc(N3CCC(Cc4ccccc4)CC3)cc1S2(=O)=O", "Potency": "18.4 µM (active)"}, {"compound": "Cc1ccc(CNC(=O)c2cccc3c2C(=O)c2ccc(N4CCCCC4)cc2S3(=O)=O)cc1", "Potency": "20.6 µM (active)"}, {"compound": "Cc1ccc(-c2cc(NC=O)c3ncc(-c4cnn(C)c4)n3c2)cc1", "Potency": "inactive"}, {"compound": "CN[C@H]1CCc2cc(OC)c(OC)c(OC)c2-c2ccc(N(C)CC(OC)OC)c(=O)cc21", "Potency": "inactive"}, {"compound": "CN(C)C=Nc1c(Br)cc(Br)c2nonc12", "Potency": "9.2 µM (active)"}, {"compound": "O=C(Nc1ncc(Cc2ccc(SC(F)F)cc2)s1)c1ccccc1", "Potency": "inactive"}, {"compound": "COc1ccc(OC)c(/C=C/c2nc3ccccc3[nH]c2=O)c1", "Potency": "18.4 µM (active)"}, {"compound": "C=CCn1c(O)c(N=NC(=O)CNC(=O)c2ccco2)c2ccccc21", "Potency": "inactive"}]}]}
